Compound activity: PubChem, several laboratories
Sampled rows, rich in hits. Any-hit rate of the full collection: about 1.3%.
NTR1 ag: activates human neurotensin receptor 1; activation, % at 20 µM; P30989; AID 493036; NTR1-U2OS beta-arrestin-GFP spot imaging, agonist mode; 0.17% of 330,000 active;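 active means activation at or above 40% of the spot to cytoplasm intensity ratio, with at least 20 cells analyzed; inconclusive means wells under 20 cells, flagged as cytotoxic or low count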;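 further: 0% = DMSO without peptide and 100% = 100 nM NTR1 peptide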
Target sequence (P30989 whole entry, looked up): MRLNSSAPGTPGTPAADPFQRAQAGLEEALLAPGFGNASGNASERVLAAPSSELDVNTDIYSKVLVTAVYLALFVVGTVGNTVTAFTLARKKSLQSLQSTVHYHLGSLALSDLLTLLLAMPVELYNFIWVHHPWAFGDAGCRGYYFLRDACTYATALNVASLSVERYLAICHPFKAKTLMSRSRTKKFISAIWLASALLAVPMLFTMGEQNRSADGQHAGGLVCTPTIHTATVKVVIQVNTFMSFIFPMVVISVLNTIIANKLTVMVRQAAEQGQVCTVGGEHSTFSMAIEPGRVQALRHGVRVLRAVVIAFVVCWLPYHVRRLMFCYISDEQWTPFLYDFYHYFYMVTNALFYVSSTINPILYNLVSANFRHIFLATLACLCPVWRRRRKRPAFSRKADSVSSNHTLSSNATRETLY
B2AR ag: agonists of human beta-2 adrenergic receptor inducing internalization; P07550; 0.43% of 340,000 active; Am2.2-beta2AR cells, FAP receptor internalization, flow cytometry; response, % (concentration not given with the values);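 active means response above a set limit, near 3 SD of response in nonfluorescent compounds, cut at about 42% in these data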
Bfl-1 A1 inh: inhibitors of the anti-apoptotic protein A1, read as caspase activation; MEF A1-2A-BIM cells, Caspase-Glo 3/7 luminescence, 3 h; percent of clofoctol response, vehicle zero; caspase activation, % (test concentration not listed); 0.066% of 330,000 active; AID 2462;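 active means over half of replicate activation scores above 10%, or exactly half above 10 with the replicate mean above 10; inconclusive means replicate mean below 10 yet half the replicates above 10; inactive means over half of replicates below 10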
VLA-4 inh: inhibition in a human VLA-4 binding assay. P13612. VLA-4 expressing cells, ligand binding flow cytometry. inhibition, % (about 7 µM as worked out from the volumes in the protocol). 0.2% of 330,000 active; in the data active means inhibition above about 50%
GRK2 inh: inhibitors of human GRK2 displacing RNA aptamer | bead flow cytometry, FAM-aptamer displacement from GRK2 | inhibition of aptamer binding, % at 10 µM | 0.59% of 330,000 active | P25098 | AID 488847;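 active means inhibition of aptamer binding above 40%, roughly 3 SD of noise, on plates passing a quality check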;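 further: median bead fluorescence of bound FAM aptamer so fluorescent compounds give negative values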
Beta2AR ag CP1: human beta-2 adrenergic receptor agonism, cherry pick; shares compounds with B2AR ag; Am2.2-beta2AR cells, FAP surface receptor, flow cytometry; stronger effect = lower value; percent response (surface receptor), % at 10 µM; 25% of 1,100 active; AID 540358;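 active means surface receptor percent response at or below 58%, roughly 3 SD from nonfluorescent compounds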
B2AR FAP counter: flagged in Am2.2 fluorescence counterscreen for beta-2AR agonists. shares compounds with B2AR ag. Am2.2 cells, FAP fluorogen flow cytometry; stronger effect = lower value. calls only at 10 µM. 1,100 tested, under 10 active;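 active means percent response below a set limit in fluorescence channel 1 and below 50% in channel 8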
* marks the source's active call; other numbers are inactive results; i = inactive; ? = inconclusive; · = no result shown.

SMILES	NTR1 ag	B2AR ag	Bfl-1 A1 inh	VLA-4 inh	GRK2 inh	Beta2AR ag CP1	B2AR FAP counter
C=CCN([C@@H](CC(C)C)C(=O)OC)S(=O)(=O)N(CC=C)[C@@H](CC(C)C)C(=O)OC	0	21	0	7	2	·	·
O=S1(=O)N=C(N/N=C/c2cccs2)c2ccccc21	4	4	0	1	0	·	·
COc1ccc(OC)c(-c2csc(NC(=O)C3COc4ccccc4O3)n2)c1 (stereo unspecified)	9	-1	0	3	0	·	·
Cc1ccc(Sc2ncccc2COC(=O)Nc2ccccc2)cc1	1	4	-1	8	0	·	·
CCC(C)NC(=O)CN1c2cccc3cccc(c23)S1(=O)=O (stereo unspecified)	-2	6	2	6	2	·	·
COc1ccc(CNCCC(c2ccc(OC(C)C)cc2)c2ccccc2OC)cc1 (stereo unspecified)	24	28	0	7	0	78	i
CCCc1nnc(NC(=O)CCC(=O)Nc2ccc(Br)cc2)s1	0	0	0	-1	0	·	·
CCN(CC)c1ccc(NC(=O)c2cc(OC)cc(OC)c2)c(C)c1	2	55*	·	27	4	78	i
CC1=C(C#N)C(c2cn(-c3ccccc3)nc2-c2cccs2)C(C#N)=C(C)N1	3	108*	0	10	3	13*	i
COC(=O)c1ccc(CN2CCC(Oc3ccc(C(=O)N4CCCCC4)cc3)CC2)cc1	2	4	-1	6	0	115	i
COC(=O)C1=C(CCc2ccccc2)NC(=O)NC1c1ccc([N+](=O)[O-])cc1 (stereo unspecified)	3	-8	-6	10	0	·	·
CN(C)c1ccc(C(=O)c2ccccc2)cc1	0	1	-5	-3	0	·	·
Cc1ccc2nc(N(CCCN(C)C)C(=O)c3ccc(Br)s3)sc2c1	-2	54*	0	3	0	96	i
CC1CCCN(C(C(=O)Nc2ccc3c(c2)OCO3)c2ccccc2)C1 (stereo unspecified)	-1	26	0	36	0	86	i
Cc1ccc(C)c(CN2CCC(n3nccc3NC(=O)CCCc3ccccc3)CC2)c1	1	-10	0	1	1	·	·
Cc1nc2oc3c(=O)[nH]cnc3c2c2c1COC(C)(C)C2	1	-4	0	0	26	99	i
CC(C)c1nc2sc3c(NCc4ccccc4)ncnc3c2c2c1COC(C)(C)C2	4	2	-2	3	0	114	i
O=C(OCc1cccc(C(F)(F)F)c1)c1cc(S(=O)(=O)N2CCOCC2)ccc1F	22	56*	1	10	0	103	i
Cc1ccccc1-c1cc(C(=O)NCc2ccco2)nn1CC1CC(c2cccc([N+](=O)[O-])c2)=NO1 (stereo unspecified)	-1	1	0	4	3	·	·
NC(=S)N/N=C/c1ccccc1OC(=O)c1cc2ccccc2oc1=O	0	0	1	5	2	102	i
N#Cc1ccccc1OCC(=O)N(Cc1nnc(-c2ccccc2Cl)o1)C1CC1	-1	1	1	-7	4	·	·
O=C(OCc1nnc(-c2ccccc2)o1)c1ccc(CO)cc1	1	-12	1	0	3	98	i
CN1CCN(CCCN2c3ccccc3Sc3ccc(Cl)cc32)CC1	13	26	1	42	0	·	·
CC12CCC(O)CC1=CCC1C2CCC2(C)C(c3ccn[nH]3)CCC12 (stereo unspecified)	·	44*	·	·	·	67	i
O=C(CSCc1ccc(Cl)cc1Cl)Nc1nccs1	0	54*	1	11	1	94	i
SMILES	NTR1 ag	B2AR ag	Bfl-1 A1 inh	VLA-4 inh	GRK2 inh	Beta2AR ag CP1	B2AR FAP counter
CN1CCCC(CC2c3ccccc3Sc3ccccc32)C1 (stereo unspecified)	4	37	2	14	0	81	i
CC(C)c1ccc(C(=O)NCCCN2CCN(CCCNC(=O)c3ccc(C(C)C)cc3)CC2)cc1	0	46*	1	20	0	89	i
Cc1ccc2c(cnn2C(=O)CCCC(=O)NCc2ccc(Cl)cc2)c1	4	16	-1	22	0	·	·
Cc1cc(Br)ccc1OCc1nnc(-c2ccccc2)o1	·	-4	·	·	·	118	i
CC(=O)Nc1ccc(S(=O)(=O)NCCc2csc(-c3cccnc3)n2)cc1	0	83*	0	-2	0	13*	i
CC(NCCC(c1ccccc1)c1ccccc1)c1ccccc1 (stereo unspecified)	10	25	0	8	2	84	i
CC(C)(C)NC(=O)C(c1ccc(F)cc1)N(Cc1ccccc1Cl)C(=O)c1ccn[nH]1 (stereo unspecified)	1	-4	1	4	4	98	i
CCC(C)(C)NC(=O)C(c1ccc(OC)cc1)N(Cc1ccccc1)C(=O)CCC(=O)Nc1cc(C)on1 (stereo unspecified)	3	62*	1	-2	0	109	i
Cc1ccc(N2CC(NS(=O)(=O)c3cccs3)CC2=O)cc1 (stereo unspecified)	0	-3	0	12	1	·	·
Cc1ccc(C)c(NC(=O)C(c2ccccc2)N2CCOCC2)c1 (stereo unspecified)	-1	-6	0	0	0	104	i
O=C(COC(=O)c1ccc(S(=O)(=O)N2CCCC2)cc1)NCc1cccs1	14	2	1	-5	0	·	·
CCCCC(=O)Nc1ccc(C(=O)N(CC)c2ccccc2C)cc1	0	63*	1	15	4	74	i
O=C(c1ccco1)N1CCN(Cc2cc(=O)c(OCc3ccc([N+](=O)[O-])cc3)co2)CC1	0	-4	-1	13	3	·	·
Cc1cccc(OCC(=O)Nc2ccc3c(c2)nc(CCN2CCN(C)CC2)n3C)c1	-1	-1	1	-3	0	112	i
COc1ccc(CNC(=O)CCCCCNc2nc(=S)[nH]c3ccccc23)cc1	0	129*	1	-1	1	26*	i
c1nc(NCCN2CCOCC2)c2sc3nc(N4CCOCC4)c4c(c3c2n1)CCC4	·	46*	0	17	2	57*	i
CCOC(=O)C1CCN(C(=O)COC(=O)c2ccccc2C(=O)c2ccc(Cl)cc2)CC1	2	5	0	1	2	95	i
COc1ccc(N2CCN(C3CCCN(Cc4ccc(F)cc4)C3)CC2)cc1 (stereo unspecified)	1	-7	-1	2	3	·	·
CCN(CC)CCCNc1ccc(-c2nnc(-c3ccc(OCC(C)C)cc3)o2)cn1	7	48*	-1	29	0	102	i
